Reference: PubChem BioAssay AID1851 (National Center for Advancing Translational Sciences (NCATS), 2009)
“And” between values parts separate entries of the source, which are not always exact repeats. Identical values can stand only once. Screen size: about 16,000 compounds; about 5,100 (32%) were called active. About 25% were inconclusive and are not listed. The list shows a part of the results. Values without a mark were called inactive. Calls come from the whole dose curve; as a rule, active = well fitted curve in the direction sought with a large enough effect; inconclusive = small, poorly fitted or top-dose-only effect, or effect the other way; inactive = no such curve, though single readings can be large or run the other way.

biological target: Cytochrome P450 3A4 (Homo sapiens) (UniProt P08684); assay: Cytochrome panel assay with activity outcomes; settings: recombinant CYP, pro-luciferin dealkylation, luminescence, p450-cyp3a4; series mostly up to 57.1 µM
% is set by controls: 0 for no effect and ±100 for the full control effect.

Cytochrome P450 3A4 (Homo sapiens), sequence (P08684 whole entry, looked up): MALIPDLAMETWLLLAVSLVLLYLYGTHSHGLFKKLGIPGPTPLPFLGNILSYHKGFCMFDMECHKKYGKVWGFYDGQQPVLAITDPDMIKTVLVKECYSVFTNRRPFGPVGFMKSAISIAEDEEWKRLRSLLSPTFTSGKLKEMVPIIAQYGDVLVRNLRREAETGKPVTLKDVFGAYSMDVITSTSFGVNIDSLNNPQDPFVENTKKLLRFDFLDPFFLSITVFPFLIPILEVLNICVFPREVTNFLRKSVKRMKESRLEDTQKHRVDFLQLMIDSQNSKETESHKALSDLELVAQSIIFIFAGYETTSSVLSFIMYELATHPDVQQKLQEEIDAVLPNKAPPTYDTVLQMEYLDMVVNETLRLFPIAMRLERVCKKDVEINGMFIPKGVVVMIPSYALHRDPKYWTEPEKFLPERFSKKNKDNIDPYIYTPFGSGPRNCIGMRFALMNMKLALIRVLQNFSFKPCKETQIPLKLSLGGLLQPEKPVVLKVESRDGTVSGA

Compound | activity, negative = inhibition | AC50
C=C(CC1(C(C)NP(=O)(c2ccccc2)c2ccccc2)CC1)c1ccccc1 (stereo not given) |  | 3.98 µM (active)
Cc1ccc(OP(=O)(Oc2ccc(C)cc2)N2C=Cc3ccccc3[C@H]2C#N)cc1 |  | 2.51 µM (active)
C[C@H]1CC[C@@]2(NC1)O[C@@H]1C[C@H]3[C@@H]4CC=C5C[C@@H](O)CC[C@]5(C)[C@@H]4CC[C@]3(C)[C@@H]1[C@@H]2C | 5.49% [at 25.6 µM] | 
CC(C)[C@@]1(NC(=O)[C@@H]2C[C@H]3c4cccc5[nH]cc(c45)C[C@@H]3N(C)C2)O[C@]2(O)[C@H]3CCCN3C(=O)CN2C1=O | inactive | 
O=[N+]([O-])c1ccc(N2CCNCC2)cc1NCC1CCCO1 (stereo not given) | inactive | 
CP(=O)(O)CCCN | inactive | 
O=C=Nc1ccc(Cc2ccc(N=C=O)cc2)cc1 (tested in a mixture with another compound) | 6.47% [at 11.4 µM] | 
C=C(C)[C@H]1CN[C@H](C(=O)O)[C@@H]1CC(=O)O | inactive | 
CC(C)COC(=O)OCN1C(=O)CN(CCN2CC(=O)N(COC(=O)OCC(C)C)C(=O)C2)CC1=O |  | 25.1 µM (active)
CC(=O)N1CC[N+](C)(C)CC1 | inactive | 
NCc1cc(=O)[nH]o1 | inactive | 
Cc1sc2c(c1C)C(c1ccc(C(C)(C)C)cc1)=NCC(=O)N2CC(=O)Nc1nccs1 |  | 7.94 µM (active)
CN(N=O)C(=O)N[C@H]1[C@@H](O)[C@H](O)[C@H](CO)O[C@@H]1O | -4.4% [at 25.6 µM] | 
C[C@@H]1[C@H]2C=C[C@@H]1[C@@H](c1c3ccc(=O)c(O)c-3oc3c(O)c(O)ccc13)[C@@H]2C(=O)O | -0.366% [at 11.4 µM] | 
COC(=O)C1=CCCN(C)C1 | inactive | 
CCCN(CCC)C1Cc2cc(OC)c(OC)cc2C1 | inactive | 
CN1[C@H]2CC(=O)C[C@@H]1[C@@H](O)C2 | -6.95% [at 25.6 µM] | 
NC(=O)COc1c(F)cc(SCCNS(=O)(=O)c2ccccc2)cc1F |  | 12.6 µM (active)
CCn1c(O)c(C(c2ccccn2)c2c(O)n(CC)c(=S)[nH]c2=O)c(=O)[nH]c1=S | inactive | 
Oc1ccc([C@H](O)[C@@H]2CCCCN2)cc1O | -7.28% [at 11.4 µM] | 
COC(=O)[C@@H](N)CCCN=C(N)N[N+](=O)[O-] | inactive | 
COc1c2c(cc3c1OCO3)CCN(C)C2 | -16.8% [at 25.6 µM] | 
Nc1nc(OCc2ccccc2)c2[nH]cnc2n1 |  | 7.94 µM (active)

Compound | activity, negative = inhibition | AC50
COc1cc([C@@H](O)CN)ccc1O | inactive | 
CC1=C(C)[N+](=O)C2(O)CCCCC2(C)N1[O-] (stereo not given) | inactive | 
CNC(=S)NC1CC2CCCC(C1)N2CC(C)C (stereo not given) | inactive | 
CC(C)[C@@H]1CN[C@H](C(=O)O)[C@@H]1CC(=O)O | inactive | 
COc1ccc(C[C@H]2NC[C@H](O)[C@@H]2OC(C)=O)cc1 | inactive | 
CCN1C[C@@]2(COC)CC[C@H](O)[C@@]34[C@@H]2C[C@@H]([C@@H]13)[C@]1(O)C[C@@H](OC)C2C[C@H]4[C@H]1[C@H]2OC(C)=O | inactive | 
C[C@H](N)[C@H](O)c1ccc(O)c(O)c1 | inactive | 
NCCP(=O)(O)O | -6.9% [at 11.4 µM] | 
C[C@H](Br)C(=O)N[C@H](CO)C(=O)O | 8.21% [at 11.4 µM] | 
N[C@@H]1C=CC=C(C(=O)O)C1 | inactive | 
CCN1C[C@@]2(COC)[C@H]3[C@@H](OC)[C@H]4C1[C@@]3([C@H](OC)C[C@@H]2O)[C@H]1C[C@@]2(O)[C@@H](OC(=O)c3ccccc3)[C@@H]1[C@@]4(OC(C)=O)[C@H](O)[C@@H]2OC | inactive | 
CCN1C[C@]2(COC)CC[C@H](O)[C@@]34[C@@H]5C[C@H]6[C@@H](OC)[C@H]5[C@](O)(C[C@@H]6OC)[C@@](O)([C@@H](OC)[C@H]23)[C@@H]14 | inactive | 
C[C@@H]1O[C@H](O[C@H]2C[C@@H](O)[C@@]3(CO)[C@H]4[C@@H](O)C[C@]5(C)[C@@H](C6=CC(=O)OC6)CC[C@]5(O)[C@H]4CC[C@]3(O)C2)[C@@H](O)[C@H](O)[C@@H]1O | inactive | 
C[N+]1(C)C2CC[C@H]1CC(OC(=O)[C@@H](CO)c1ccccc1)C2 (stereo not given in full) | 8.45% [at 11.4 µM] | 
NN=C(N)N | inactive | 
Cc1ccc(S(=O)(=O)NCC2CCC(C(=O)N3CCC4(CC3)OCCO4)CC2)cc1 (stereo not given) |  | 15.8 µM (active)
C[N+]1([O-])[C@@H]2CC(OC(=O)[C@@H](CO)c3ccccc3)C[C@@H]1[C@H]1O[C@H]12 (stereo not given in full) | inactive | 
c1ccc2nc(N3CCNCC3)ccc2c1 | inactive | 
CC1(C)N=C(N)N=C(N)N1c1cccc(C(=O)Nc2ccc(S(=O)(=O)F)cc2)c1 | 17.5% [at 11.4 µM] | 
Cn1c(O)c(C(c2ccccn2)c2c(O)n(C)c(=S)n(C)c2=O)c(=O)n(C)c1=S |  | 0.794 µM (active)
N#Cc1ccc(CN2CC[C@@]3(CCCN(C(=O)Oc4ccccc4)C3)C2)cc1 |  | 7.94 µM (active)
CC(C)CN1CC2(CCN(C(=O)c3ccncc3)CC2)C1 | inactive | 
O[C@@H]1[C@H](O)[C@H]2[C@@H](O)CCN2C[C@@H]1O | inactive | 

Compound | activity, negative = inhibition | AC50
CCCN(C/C=C\I)[C@@H]1CCc2ccc(O)cc2C1 | inactive | 
O=C(O)CCCC[C@H]1SC[C@H]2NC(=O)N[C@@H]21 | 0.249% [at 25.6 µM] | 
C[C@@]12CC[C@H](O[C@@H]3O[C@H](CO)[C@@H](O)[C@H](O)[C@@H]3O)C[C@@H]1CC[C@H]1[C@H]2CC[C@@]2(C)[C@@H](C3=CCOC3=O)CC[C@]12O | 0.209% [at 11.4 µM] | 
C[C@]12N[C@@H](Cc3ccccc31)c1ccccc12 | inactive | 
O=C(O)c1cc[c]([Hg][S]c2ncnc3nc[nH]c23)cc1 | -15.7% [at 11.4 µM] | 
CCOP(=O)(OCC)c1nc(/C=C/c2ccccc2)oc1NCc1ccccc1 |  | 14.1 µM (active)
COC(=O)[C@H](N)CCCN=C(N)N[N+](=O)[O-] | inactive | 
CC(=O)c1ccc2c(c1)N(CCCN(C)C)c1ccccc1S2 | -19.6% [at 25.6 µM] | 
C[N+](C)(C)CC#CCN1CCCC1=O | inactive | 
Cc1cc(Cc2cc(C)c(N)cc2N)c(N)cc1N | -12.7% [at 11.4 µM] | 
COC(=O)C[C@](O)(CCCC(C)(C)O)C(=O)O[C@@H]1C(OC)=C[C@]23CCCN2CCc2cc4c(cc2[C@H]13)OCO4 |  | 12.6 µM (active)
CC[N+](CC)(CC)CCOc1cccc(OCC[N+](CC)(CC)CC)c1OCC[N+](CC)(CC)CC | inactive | 
c1cncc([C@@H]2CCCCN2)c1 | inactive | 
CC[C@]1(c2cccc(O)c2)CCCCN(C)C1 | inactive | 
Cc1cc(C)c(-n2c(O)c(C=NCCN3CCOCC3)c(=O)[nH]c2=O)c(C)c1 |  | 25.1 µM (active)
CCCCc1nc2ccccc2c(=O)n1-c1ccc(Cl)cc1[N+](=O)[O-] | inactive | 
O=C1CCCN1CC#CCN1CCCC1 | inactive | 
N#CCCN | inactive | 
CN(N=O)c1cc(O)ccc1O | inactive | 
COc1cc2c3cc1Oc1cc(ccc1O)C[C@@H]1c4c(cc(OC)c(O)c4Oc4cccc(c4)C[C@H]3N(C)CC2)CC[N+]1(C)C | inactive | 
Cn1cc(C(=O)C(=O)N[C@H]2CN3CCC2CC3)c2ccccc21 | inactive | 
CC1=CC(=O)C2=C(C)C[C@@H](O)[C@@H]3[C@@H](OC(=O)[C@H]3C)[C@H]12 | inactive | 
C=C1[C@@H]2CC[C@H]3[C@@]4(C)C[C@@H](O[C@@H]5O[C@H](CO)[C@H](OS(=O)(=O)O)[C@@H](OS(=O)(=O)O)[C@@H]5OC(=O)CC(C)C)C[C@@H](C(=O)O)[C@H]4CC[C@@]3(C2)[C@H]1O | inactive | 

Compound | activity, negative = inhibition | AC50
CCCN(CCC)[C@@H]1CCc2cccc(O)c2C1 | inactive | 
Nc1nc(N)c(N=Nc2ccc([As](=O)(O)O)c(O)c2)c(N)n1 | 7% [at 11.4 µM] | 
c1cc(CN2CCC3(CCNCC3)CC2)ccn1 | inactive | 
CN1CCCC2(CCN(C(=O)c3ccncc3)CC2)C1 | inactive | 
O=S(=O)(O)/C(=C\c1ccccc1)c1ccccc1 (tested in a mixture with another compound) | -11.7% [at 11.4 µM] | 
C[C@H](N)Cc1c[nH]c2ccc(O)cc12 | inactive | 
CC[C@H]1C(=O)OC[C@H]1Cc1cncn1C |  | 10 µM (active) and 3.16 µM (active)
c1csc(CN2CCCC3(CCNCC3)C2)n1 | inactive | 
NCCc1ccc(S(=O)(=O)O)cc1[N+](=O)[O-] | -7.4% [at 11.4 µM] | 
N[C@H](Cc1o[nH]c(=O)c1Cl)C(=O)O | inactive | 
C=C(CC1(CNP(=O)(c2ccccc2)c2ccccc2)CC1)c1ccccc1 |  | 3.98 µM (active)
C=C(C)[C@H]1CC[C@]2(CO)CC[C@]3(C)[C@@H](CC[C@H]4[C@@]5(C)CC[C@@H](O)C(C)(C)[C@@H]5CC[C@@]43C)[C@H]12 | inactive | 
Cc1ccc(S(=O)ON2CCC(C(=O)O)(c3ccccc3)CC2)cc1 (stereo not given) | -0.254% [at 11.4 µM] | 
C[N+]1(C)[C@@H]2CC[C@H]1CC(OC(=O)[C@@H](CO)c1ccccc1)C2 (stereo not given in full) | inactive | 
COc1cc2cc(c1Cl)N(C)C(=O)C[C@H](OC(=O)C(C)C)[C@]1(C)O[C@@H]1[C@@H](C)[C@H]1C[C@](O)(NC(=O)O1)[C@@H](OC)/C=C\C=C(\C)C2 | -29.4% [at 11.4 µM] | 
N[C@H](CCCCCP(=O)(O)O)C(=O)O | inactive | 
Cc1nc2sccc2c(=O)n1-c1ccccc1Cl | 4.91% [at 2.29 µM] | 
CC(C)(C)C(=O)CP(=O)(O)O | -7.32% [at 11.4 µM] | 
O=[N+]([O-])c1cc(O)c(O)c([N+](=O)[O-])c1 | inactive | 
CC1=NCCc2c1[nH]c1cc(O)ccc21 | -15.3% [at 25.6 µM] | 
CC(O)(CS(=O)(=O)c1cccc(C(F)(F)F)c1)C(=O)Nc1ccc(C(F)(F)F)cc1 (stereo not given) |  | 1.41 µM (active)
